Source: PubChem BioAssay (The Scripps Research Institute Molecular Screening Center)
hgDAF-12 ag: hgDAF-12 agonism, primary luciferase screen | HEK293 GAL4-hgDAF12 UAS-luciferase reporter, agonist luminescence; normalized to butyrate control | activation, % at 6.8 µM | actives 1.8% (n = 370,000) | AID 687014;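 active = activation above a cutoff set at the mean of all screened compounds plus 3 SD, cut at about 10% in these data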;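 also: 0% = DMSO wells and 100% = sodium butyrate wells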
DAX1 inh-1: inhibits human nuclear receptor DAX1 | actives 0.99% (n = 340,000) | inhibition, % at 6.75 µM | HEK293 Gal4-DAX1 luciferase reporter, luminescence;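 active = inhibition above the mean over all tested compounds plus 3 SD, cut at about 4.2% in these data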;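 also: 0% = DAX1-transfected cells with DMSO and 100% = empty-vector control cells with DMSO; inhibition shows as a rise in luminescence from relieved DAX1 repression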
Target sequence (P51843 207-470 limits assumed): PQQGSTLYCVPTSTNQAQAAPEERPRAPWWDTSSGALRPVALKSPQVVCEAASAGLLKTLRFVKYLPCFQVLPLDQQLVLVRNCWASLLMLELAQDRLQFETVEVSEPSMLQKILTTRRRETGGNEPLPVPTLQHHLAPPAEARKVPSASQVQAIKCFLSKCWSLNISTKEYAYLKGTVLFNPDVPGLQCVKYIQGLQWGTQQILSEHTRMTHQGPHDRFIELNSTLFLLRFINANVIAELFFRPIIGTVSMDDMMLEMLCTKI
DAX1 inh-2: inhibitors of DAX1 repression of SF-1 activated StAR promoter. HEK293T StAR-luciferase reporter, SF-1/DAX-1 repression relief. inhibition, % at 6.8 µM. actives 1.1% (n = 370,000);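 active = inhibition above the mean over all tested compounds plus 3 SD, cut at about 3.6% in these data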;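 also: 0% = DAX-1 cells with DMSO and 100% = cells lacking DAX-1 with DMSO; higher inhibition means more luminescence from relief of DAX-1 repression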
FXN GAA850 act: activators of GAA850 frataxin (FXN) promoter | actives 0.56% (n = 360,000) | activation, % at 6 µM | HEK293 lucGAA850 FXN promoter luciferase reporter, 24 h; percent of 10 µM SAHA response | AID 540364;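 active = activation above the average of all compounds screened plus 3 SD, cutoff fixed separately per campaign, cut at about 7.5% in these data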;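 also: 0% = DMSO wells and 100% = 10 µM SAHA wells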
ssDAF-12 act: activates DAF-12 receptor from parasite S. stercoralis. HEK293 ssDAF-12/GRIP1 lit1-tk-luc reporter, luminescence; % of 3 µM dafachronic acid response. actives 1% (n = 370,000). activation, % at 6.8 µM. AID 652126;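 active = activation above the mean over all tested compounds plus 3 SD, cut at about 0.9% in these data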;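 also: 0% = DMSO-only wells and 100% = 3 µM delta7-dafachronic acid wells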
hcDAF-12 act: activators of H. contortus DAF-12 nuclear receptor. HEK293 hcDAF-12 lit1-tk-luc reporter, luminescence; 0% DMSO, 100% Δ7-dafachronic acid. activation, % at 6.8 µM. actives 1.4% (n = 370,000). AID 652067;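 active = activation above the mean of all tested compounds plus 3 SD, cut at about 5.5% in these data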;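 also: 100% = response to 3 µM Δ7-dafachronic acid high control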
Numbers without * were called inactive; . = not tested or not shown. Hits are enriched below; roughly 4.5% of the tested compounds scored in any of these assays.

SMILES | hgDAF-12 ag | DAX1 inh-1 | DAX1 inh-2 | FXN GAA850 act | ssDAF-12 act | hcDAF-12 act
CN(C)S(=O)(=O)c1ccc(C(=O)Nc2ccn(C)n2)cc1 | 3 | 1 | 0 | 2 | -1 | 0
O=C(OCc1cn(Cc2ccc(F)cc2F)nn1)N1CCOCC1 | 0 | . | -2 | . | -1 | -1
Cn1c(SCC(=O)NC(=O)Cc2ccccc2)nnc1-c1ccc(F)cc1 | -2 | 0 | -1 | -1 | -1 | 1
CCS(=O)(=O)c1ccc2oc(Nc3ccccc3Cl)nc2c1 | 13* | 3 | 2 | 5 | 0 | 4
COc1ccc(-c2nnc(-c3ccccc3)o2)cc1OC | 10* | 2 | 2 | 4 | 0 | 1
CCOc1ccc(-c2nc(-c3cccnc3)no2)cc1 | 12* | -1 | 4.5* | 2 | 0 | 4
CC(C)(C)C(=O)OC12CCCN(C1)/C(=C/c1cccc(Cl)c1)C2 (stereo unspecified) | 3 | . | 1 | . | -1 | -1
Cc1cc(=O)[nH]c(SCC(=O)Nc2cccc3ccccc23)c1C#N | . | 0 | . | 5 | . | .
Cc1onc(-c2ccc(Cl)cc2)c1-c1ccn(S(=O)(=O)c2cccc(Cl)c2)n1 | 3 | . | -2 | . | -2 | 0
O=C(NCc1cccc(Cl)c1)O[C@H]1CC[C@@]23CCCN2C(=O)CCC[C@H]3C1 | -2 | . | . | . | -2 | 0
COC(=O)[C@]12C[C@H](CC(=O)NCCC(C)C)C(=O)N(CCC3=CCCCC3)C1=C[C@H](C1CCCC1)O[C@@H]2C | 2 | . | -1 | . | -1 | 3
COC(=O)[C@]1(Cc2ccccc2)N[C@H](CN(C)C(=O)Nc2ccccc2)[C@@H]2C(=O)N(Cc3ccccc3)C(=O)[C@@H]21 | 1 | -2 | -1 | -6 | 0 | 1
FC(F)(F)c1nnc2c(Sc3ccccn3)nc3ccccc3n12 | 7 | 1 | 0 | 7 | 0 | 5.6*
CNc1cc([N+](=O)[O-])ccc1N/C=C/C(=O)c1ccc2c(c1)OCO2 | 5 | 3 | 1 | 4 | 1 | 4
COc1ccc(NC(=O)c2ccc3nc[nH]c3c2)c(OC)c1 | -1 | 1 | 0 | -1 | -1 | 1
c1ccc(Nc2c(-c3ccco3)nc3ccccn23)cc1 | -4 | -1 | 0 | 4 | 0 | 6.0*
COC(=O)C1CCc2c(ccc3c2CCCC3)C1=O (stereo unspecified) | 6 | 4.4* | 4.3* | 4 | -1 | 1
COCCNC(=S)N1CCN(c2nc(-c3cccc(OC)c3)cs2)CC1 | 0 | 4.3* | -1 | 1 | -2 | -1
Cc1ccc2cc(CCNC(=O)c3ccco3)c(=O)[nH]c2c1C | 13* | 3 | 4.4* | 0 | 0 | 6.5*
Cc1ccc2nc(SCC(=O)c3ccc4c(c3)OCO4)[nH]c2c1 | 3 | 0 | 1 | 1 | 0 | -1
CN(c1ccc(OC(=O)CN2C(=O)NC3(CCCC3)C2=O)cc1)S(=O)(=O)c1ccccc1 | 0 | 2 | 1 | -1 | -1 | 1
Cc1ccc(NC(=O)C2CC3CCC2C3)c(C)c1 (stereo unspecified) | 9 | . | . | . | 0 | -3
Nc1ncnc2c1ncn2[C@@H]1O[C@H](C(=O)Nc2ccc(C(=O)N3CCCCC3)cc2)[C@@H](O)[C@H]1O | -3 | . | 0 | . | -1 | -1
O=C(CC(=O)c1ccccc1)Nc1ccc2c(c1)OCCO2 | 12* | 2 | 3 | 3 | 1 | 3
CCc1ccc(Nc2nnc(SCC(=O)Nc3cccc(S(=O)(=O)NC4=NCCCCC4)c3)s2)cc1 | 12* | 0 | 1 | 1 | -1 | 1
SMILES | hgDAF-12 ag | DAX1 inh-1 | DAX1 inh-2 | FXN GAA850 act | ssDAF-12 act | hcDAF-12 act
Cc1ccc(NC(=O)Nc2ccc3c(c2)OCO3)nc1 | 13* | 1 | 2 | 2 | -1 | 0
C[C@@H]1ON(C)[C@H]2C[C@H]3c4cc(-c5ccc(F)cc5)ccc4CCN3C[C@@H]12 | 2 | . | -1 | . | 0.9* | -1
COc1ccccc1Nc1nc(-c2c(C)[nH]c3ccccc23)cs1 | 1 | 0 | -1 | 0 | 1.3* | 5
FC(F)(F)c1ccc(NCCc2ccccc2)nc1 | 0 | 5.1* | 0 | 1 | -1 | -1
Cc1cnc(C(=O)OC(C(=O)c2c[nH]c3ccccc23)c2ccccc2)cn1 (stereo unspecified) | 0 | 0 | 2 | 2 | 0.9* | 1
O=C(Nc1ccc(F)cc1)Nc1c(-c2ccccc2)nc2ncccn12 | 0 | . | 1 | . | -1 | -3
COC(=O)[C@]12C[C@H](CC(=O)NCc3cccc4ccccc34)C(=O)N(Cc3ccc(Cl)cc3Cl)C1=C[C@H](C(C)C)O[C@@H]2C1CC1 | 0 | . | -1 | . | -1 | 1
CN1CCN(c2ccc3c(c2)Oc2ccccc2CN(Cc2cn(Cc4cccc(C(F)(F)F)c4)nn2)S3(=O)=O)CC1 | -2 | . | -1 | . | -1 | -3
COC(=O)[C@]12C=CCN1[C@@H](c1ccc(OC)c(OC)c1)c1c(c3ccccc3n1S(=O)(=O)c1ccc(C)cc1)C2 | 1 | . | -1 | . | -1 | 5.8*
CCOc1ccc(-n2c(=O)[nH]c3sc4c(c3c2=O)CCCC4)cc1 | 1 | 7.8* | 0 | 1 | -1 | 0
COc1ccc(-c2nc(SC)n(S(=O)(=O)c3ccccc3)n2)cc1 | 5 | 0 | 1 | 2 | 1.0* | 0
O=C(c1nc2ncccn2n1)N1CCN(c2ccccc2)CC1 | -1 | 0 | 3.7* | 0 | -1 | -1
Cc1ccc(/C=C/C(=O)NC2=NCCS2)cc1 | 17* | -2 | 6.4* | -1 | 1.4* | 8.0*
COc1ccc(NC(=O)O/N=C/c2c(C)nn(C(C)(C)C)c2C)cc1 | -1 | 6.3* | 1 | -3 | -1 | -1
COc1cc(/C=N/NC(=O)Nc2cccc3nsnc23)cc(OC)c1OC | 2 | 1 | 0 | 0 | -1 | -2
CCOc1ccc(C=Nn2c(-c3ccc(F)cc3)n[nH]c2=S)cc1 | 3 | . | 0 | . | 0 | -3
COCCNC(=O)/C(C#N)=C/c1ccc(OCc2ccccc2)cc1 | 2 | -1 | 0 | 3 | -1 | 0
COC(=O)C1=C(C)N(Cc2cccc(C(F)(F)F)c2)C(=NCc2cc(OC)c(OC)c(OC)c2)NC1c1ccccc1 (stereo unspecified) | -1 | . | 0 | . | 0 | 0
Cc1c(C(=O)NNC(=O)c2ccccc2O)oc2ccccc12 | 7 | -1 | 2 | -1 | 1 | 5.8*
Cc1ccc(C(=O)Oc2ccc(/C=C3\C(=N)N4N=C(N5CCOCC5)SC4=NC3=O)cc2)cc1 | 12* | 1 | 0 | 5 | -1 | 2
CCc1ccc(C(=O)NNC(=O)CC2OC(=O)c3ccccc32)cc1 (stereo unspecified) | 6 | 0 | 2 | 3 | 1.0* | 5
COc1cc(OC)cc(C(=O)Nc2ccc([N+](=O)[O-])cn2)c1 | 0 | -1 | 0 | 1 | -1 | -2
CC1=C(C(=O)NCCCOC(C)C)C2(CCC(C)CC2)OC1=O (stereo unspecified) | -1 | 2 | -1 | 2 | 1.0* | 1
